Each structure is given as a SMILES string. Among all 69,000 compounds or so, about 8,600 (12%) showed an effect of 50% or more. For the sample, strong results were picked, then their nearest neighbours and some compounds at random.

This experiment deals with Plasmodium berghei. Briefly: Screen against P. berghei liver stage (PbLuc), transformed with Luciferase, at 10uM. It is filed as functional, HepG2. The note with it: tested at 10 uM.
Turning to `Cc1ccoc1C(=O)N1C[C@H](OCc2cccnc2)[C@H]2OCCC[C@H]21`, the INHIBITION is listed as 33.4%.
Regarding `CN1CCN(Cc2cnc3n2CCN(Cc2cccs2)C3)CC1`, the INHIBITION is recorded as 30.7%.
The value for `COCCCNC(=O)N1CCN(C(=O)c2nsc3ccc(C)cc23)CC1` was 15.1%; that for `Cc1nn(C)c2nc(N(Cc3nccs3)C3CC3)sc12` was 33.2%.
The value for `O=C(CC1CCCC1)NCCS(=O)(=O)N1CCN(c2ccccc2)CC1` was -16.4%.
Consider `Cc1ncsc1CN1C[C@@H](O)[C@](O)(CNC(=O)c2ccccn2)C1`, for which the INHIBITION is 18.9%.
On to `CN(C)C(=O)COCc1cncc2c1CCN(Cc1cnn(C)c1)C2`, for which the INHIBITION was found to be 23.5%.
For the compound `CN(Cc1ccc(C#N)cc1)c1ncc(C(N)=O)cc1Cl`, the INHIBITION is 65.4%.
To `Cc1cc(S(=O)(=O)N2CCCc3cc(Cl)ccc32)sc1C(=O)O` belongs -12.5%; to `CN(C)C(=O)c1ccccc1NC(=O)N[C@@H]1c2ccccc2C[C@@H]1O`, 48.9%; to `COc1ccc2c(c1)NC(=O)C2OC(=O)Cc1ccccc1C` (stereo unspecified), 58.5%.
For `Cc1cccc2c1OCCC2NCc1c(C(C)C)nn(C)c1N(C)C` (stereo unspecified), the INHIBITION is on record as -41.2%.
To `O=C1C(Nc2nccn3cnnc23)CCCN1c1ccccc1Cl` (stereo unspecified) belongs 24.3%; to `CC(=O)N1CCCN(C(=O)NCCNc2ccccn2)CC1`, 16.533%; to `c1nc(N2CCCC(Cn3cncn3)C2)c2sccc2n1` (stereo unspecified), 85.4%.
In the case of `O=c1c(NCCO)c(N2CCN(c3ccccc3)CC2)c1=O`, the INHIBITION is reported as 29.8%.
`C=Cc1ccc(CN2CCCC3(CNC(=O)c4ccccc4O3)C2)cc1` (stereo unspecified): the INHIBITION came out at 29.2%.
The value for `O=C(c1ccc(NCc2cccc(F)c2)cc1)N1CCCC1` was -16.1%.
The value for `CN(C)CC1[C@H]2CN(C(=O)c3cc(=O)[nH]c4ccc(F)cc34)C[C@@H]12` (stereo partly specified) was 43%; that for `CC(NC(=O)c1cccc[n+]1[O-])C1CC1` (stereo unspecified) was 9%; that for `CNC(=O)c1nc2c(s1)CCN(C(=O)Cc1ccc(OC)cc1)CC2` was 14.2%.
To `CC(C)N(C)C(=O)C1=NOC2(CCN(C(=O)c3ccncc3)C2)C1` (stereo unspecified) belongs 3.47%; to `CCOCCN1CCc2cncnc2C1`, 53.3%.
As for `CCN(CCO)C[C@@H]1CN(C(=O)c2ccc(C)s2)C[C@@H]1CO`, the INHIBITION is on record as 59.4%.
The value for `CS(=O)(=O)CC1(CNc2cc(C#N)c3cc(Cl)ccc3n2)CC1` was 6.23%; that for `COc1ccc2c(c1)OC1(CCN(Cc3cccc(C)c3)CC1)CC2=O` was 37.2%; that for `CC(O)CC(C)(C)CNS(=O)(=O)c1cccc(Cl)c1C#N` (stereo unspecified) was 53.5%.
To `CC(=O)N(Cc1ncc(C)o1)C1CCN(CCc2ccncc2)C1` (stereo unspecified) belongs 12.7%; to `CN1CCCCC1c1ncc2c(n1)CCN(CCCc1ccccc1)C2` (stereo unspecified), 26.8%; to `CS(=O)(=O)NCCCN1CCCC1c1ccccc1` (stereo unspecified), 9.25%.
The value for `Cn1cc(CN2CCCC(c3nccnc3-c3cccc(F)c3)C2)cn1` (stereo unspecified) was 9.05%; that for `c1cc(CN2CCOC[C@H]2c2nc(-c3ccncc3)c[nH]2)ccn1` was -7.59%; that for `CCn1cc(CN2CCCC(COc3ccc(F)cc3)C2)cn1` (stereo unspecified) was 74%.
For `CCOc1nnc(CN2CCN(CCOC)C(C)C2)s1` (stereo unspecified), the INHIBITION is 51.7%.
The value for `COc1ccc(Cn2cc(C(C)O)nn2)cc1` (stereo unspecified) was 19.9%.
Take `Cn1cc(CN2CCCC(O)C2)c(-c2ccccc2F)n1` (stereo unspecified): the INHIBITION is 3.13%.
The value for `CCCn1cc(CN2CCCC2c2nccc(CN(C)C)n2)cn1` (stereo unspecified) was 25.6%; that for `COc1ccc(NC2CCc3c2[nH]c(=O)n(C2CCCCC2)c3=O)cc1` (stereo unspecified) was 78.4%; that for `COC(=O)c1cc(CN2CCN(c3ncccc3C)CC2)ccc1O` was 71%.
To `CCCc1ccc2oc(C(=O)N3CCN(CCOC)CC3)c(C)c2c1` belongs -13.1%; to `Cc1cc(CC(=O)NC2CCCN(c3ccccc3Cl)C2=O)n[nH]1` (stereo unspecified), 8.44%; to `O=C1CSC(c2ccc(O)cc2)c2c(n(C3CCOCC3)[nH]c2=O)N1` (stereo unspecified), 60.1%.
`NC(=O)[C@@H]1CN2CCN(C(=O)C3CC3)C[C@@H]2[C@H]1c1ccccc1`: the INHIBITION is on record as 16.9%.
For `CCN1CCC(N2CCN(C)C3(CCC(=O)N(CCOC)CC3)C2)CC1` (stereo unspecified), the INHIBITION is 7.92%.
The value for `Cc1nc(N[C@H]2COC[C@@H]2N2CCCCC2)c2c(C)nn(C)c2n1` was 24.8%.
To `CC(C)NC(=O)CC(C)NCc1cc(Cl)ccc1F` (stereo unspecified) belongs 27.6%; to `COc1ccccc1OC1(C(=O)O)CCN(c2nccnc2C)CC1`, 8.47%; to `O=C(Cc1cccs1)N1CCCCC1c1ccn2ccnc2n1` (stereo unspecified), 26.3%.
The value for `Cn1nc(CNC(=O)c2cccc(C(F)(F)F)c2)c2c1CCOC2` was 15.9%; that for `CC(C)[C@@H]1CN(Cc2ccccn2)C[C@H]1NS(=O)(=O)N(C)C` was 9.72%; that for `Cc1cc(C(=O)N2CCC[C@]3(C[C@H](OCC4CC4)CO3)C2)no1` was 17.1%.
As for `CC(CN1CCOCC1)NC(=O)c1cc(Cl)c2c(c1)OCO2` (stereo unspecified), the INHIBITION came to 29.8%.
Consider `CCC(=O)Nc1ccc(C(C)NC(=O)COCCOC)cc1` (stereo unspecified), for which the INHIBITION came to -28.4%.
To `Cc1ncsc1C(=O)Nc1cccc(OCC(F)F)n1` belongs 17.4%.
`O=C(Nc1cc(-c2ccccc2)on1)N1CCN(CCO)CC1`: the INHIBITION is 43.9%.
The value for `Cc1nc(NCc2noc(C3CCCO3)n2)c2sccc2n1` (stereo unspecified) was 75.4%; that for `CC(C)c1csc(C2CCCN(C(=O)c3ncccn3)C2)n1` (stereo unspecified) was 31.9%.
To `COc1cc(C2Nc3cc(Cl)ccc3C3=NCCN32)cc(OC)c1OC` (stereo unspecified) belongs 38.8%.
To `CC(=O)Nc1nc(CN(C)C2CCCN(c3cccnn3)C2)cs1` (stereo unspecified) belongs 31.2%.
On to `CCn1ccnc1C1CCN(Cc2c(F)cccc2F)CC1`, for which the INHIBITION is on record as 43.9%.
For the compound `COc1cc(C)c(C2CC(=O)NCc3nc4sccn4c32)cc1C` (stereo unspecified), the INHIBITION was -9.18%.
The value for `COC(=O)CNC(=O)c1nc(Cl)sc1C(C)C` was -17.6%.
The value for `Cc1nc(CN2CCc3nc(N4CCCC4)nc(NC(C)C)c3C2)cs1` was 67.4%; that for `CNC(=O)c1cc2c(nc1NCC(C)C)CCN(c1ncccn1)CC2` was 85.4%; that for `CCN1C(=O)CCC12CCC(NC(=O)c1cc(C)on1)CC2` (stereo unspecified) was -45.5%.
As for `CC1CN(Cc2cc(C#N)ccc2F)CCN1Cc1nccn1C` (stereo unspecified), the INHIBITION is listed as 22.95%.
Regarding `CN(C(=O)c1cccc(Cl)c1)C1CCN(c2ccccn2)CC1`, the INHIBITION was 31.3%.
To `CC(C)COCC(NC(=O)c1cnccn1)c1ccco1` (stereo unspecified) belongs -26.6%; to `CC(NC(=O)NCCCN(C)S(C)(=O)=O)c1ccc(C#N)cc1` (stereo unspecified), 44.1%; to `N#Cc1cccc(N2CC3(CCN(C(=O)c4ccnnc4)C3)CC2=O)c1` (stereo unspecified), -13.1%.
Regarding `COCC(=O)N1CCCC1c1cccc(C)c1C` (stereo unspecified), the INHIBITION is given as 17.1%.

Source of the values: ChEMBL document CHEMBL4513216, “Probing the Open Global Health Chemical Diversity Library for Multistage-Active Starting Points for Next-Generation Antimalarials” (ACS Infect Dis, 2020).
